About 4,300 (8.3%) of roughly 52,000 compounds were called active. Only a selection was taken, and actives are over-represented in it overall. A number with no mark means an inactive call. Cut-off read from the data, not from the text of the source: active = survival mostly below about 52% (no sharp cut-off); inactive = mostly above about 56%.
tested on: DeltatarO mutant; assay: growth inhibition of S. aureus wild type versus tarO mutant, primary screen, teichoic acid synthesis inhibitors, RN4220, OD600 (AID 463173); details: OD600, 18 h, stronger effect = lower value, screened at 18.75 µg/mL (by protocol)

Row | Compound | survival
1 | Cc1ccc(NC(=O)CCCn2c(=O)c3cccn3c3cccnc32)c(C)c1 | 87%
2 | COc1ccc(Cl)cc1NC(=O)CCCn1c(=O)c2cccn2c2cccnc21 | 87%
3 | COc1ccc2oc(=O)cc(CN3CCN(C(=O)c4ccccc4Br)CC3)c2c1 | 44% (active)
4 | COc1ccc(-c2cc(C(=O)Oc3ccc(C)cc3)c3ccccc3n2)cc1 | 11% (active)
5 | CC(C)CCOc1ccc(C(=O)NCC2OCCc3ccccc32)cc1 (stereo not given) | 39% (active)
6 | CCOC(=O)c1sc2ncn(CC(=O)Nc3ccc(C)cc3Br)c(=O)c2c1C | 66%
7 | O=C(COCc1cc(-c2ccco2)on1)Nc1cccc(Cl)c1Cl | 32% (active)
8 | CC1CCN(c2nc3ccc(C(=O)N4CCN(c5ccccc5)CC4)cc3s2)CC1 | 72%
9 | COc1ccc(-c2noc(N(c3nc(-c4ccc(OC)c(OC)c4)no3)c3ccccc3OC)n2)cc1OC | 115%
10 | COc1ccc(NC(=O)C(C)N2Cc3ccccc3C2=O)cc1OC (stereo not given) | 101%
11 | CC(C)(C)c1ccc(C(=O)Nc2ccc(-c3nc4ccccc4o3)c(O)c2)cc1 | 69%
12 | Cc1nn(C)c2c1c(-c1ccccc1)cc(=O)n2Cc1ccccc1Cl | 88%
13 | CC1=Nc2cc(C(=O)N3CCC(C)CC3)ccc2Sc2ccc(Cl)cc21 | 90%
14 | CCc1cccc(NC(=O)C(Cc2ccccc2)NS(=O)(=O)c2cccs2)c1 (stereo not given) | 44% (active)
15 | CCOc1ccc(CNCc2c(C(=O)O)c(C)n(Cc3c(F)cccc3Cl)c2C)cc1OC | 56%
16 | Cc1oc2c(cc(NS(=O)(=O)c3ccc(Cl)cc3)c3ccccc32)c1C(=O)OCc1ccccc1 | 52%
17 | Cc1nnc(N(C)C(=O)Cc2ccc3c(c2)OCO3)s1 | 73%
18 | CCc1nnc2c3ccccc3nc(N3CCN(c4cc(Cl)ccc4C)CC3)n12 | 104%
19 | CCOC(=O)COc1ccc(/C=C(\C#N)c2nc3ccc(C)cc3[nH]2)cc1OC | 43% (active)
20 | Cc1nc(N2CCOCC2)c2c(C(=O)N3CCN(c4ccc(Cl)cc4)CC3)c(C)oc2n1 | 92%
21 | CC1CCCCN1C(=O)c1cc(-c2ccc(Br)cc2)on1 (stereo not given) | 66%
22 | Cc1ccc(Cl)cc1-n1c(CCC(=O)O)ccc1-c1cccs1 | 38% (active)
23 | Cc1coc2cc3oc(=O)c(CCC(=O)NCc4ccccc4Cl)c(C)c3cc12 | 66%

Row | Compound | survival
24 | CSc1nc(Nc2ccc(C)cc2C)cc(-c2ccccc2)n1 | 51%
25 | CCOc1ccc(C(CC(=O)Nc2ccc(C(=O)OC)cc2)N2Cc3ccccc3C2=O)cc1OC (stereo not given) | 73%
26 | COC(=O)c1ccc([C@@H]2Nc3c(C)cc(C)cc3[C@@H]3C=CC[C@@H]32)cc1 | 51% (active)
27 | O=C1CC(c2ccccc2)Cc2[nH]c(=O)c(C(=O)Nc3cccc(F)c3)cc21 (stereo not given) | 89%
28 | CCNC(=O)C1CCN(c2nc3ccccc3nc2C(F)(F)F)CC1 | 144%
29 | O=C(Cc1ccc(F)cc1)Nc1nnc2n1CCS2 | 52% (active)
30 | Cc1ccc(S(=O)(=O)c2nc(-c3ccccc3)oc2N2CCN(c3ccccc3)CC2)cc1 | 85%
31 | CC(C)CCn1c(=O)c2sccc2n2c(CCCC(=O)NCc3ccc(F)cc3)nnc12 | 88%
32 | O=C(NCCCCc1ccccc1)c1nn(-c2ccccc2)nc1CO | 58%
33 | COc1cccc(CNC(=O)Cn2c(SCC(=O)Nc3ccc(C)c(C)c3)nc3ccccc32)c1 | 87%
34 | CCOc1ccc2oc(=O)cc(CN3CCN(C(=O)c4cccc(Cl)c4)CC3)c2c1 | 66%
35 | CN(C)c1ccc(C(CNC(=O)Cc2ccc(Cl)cc2)N2CCOCC2)cc1 (stereo not given) | 63%
36 | CC(=O)c1ccc(NC(=O)COc2ccccc2-c2nc(C)no2)cc1 | 95%
37 | COc1cccc(CNC(=O)CCC(=O)N2CC(C)Sc3ccccc32)c1 (stereo not given) | 51% (active)
38 | Nc1nonc1-c1nc2ccccc2n1CC(=O)Nc1ccccc1C(=O)O | 45% (active)
39 | COc1ccc(-c2cc(C(F)(F)F)nc(NCc3ccccc3)n2)cc1OC | 42% (active)
40 | O=C(Nc1cccc2cccnc12)c1cccc2ccccc12 | 1% (active)
41 | CC(=O)Nn1c(C)nc2ccccc2c1=O | 75%
42 | Cc1nc(-c2cccc(S(=O)(=O)N3CCC(C(=O)NCc4ccccc4)CC3)c2)no1 | 109%
43 | COc1ccc(CNC(=O)c2ccc3c(c2)nc2n3CCCCC2)cc1 | 89%
44 | COc1cc(OC)c(NS(=O)(=O)c2cc(-c3cnc(C)o3)ccc2OC)cc1Cl | 67%
45 | COc1ccc(-n2ccnc(NCc3cccs3)c2=O)cc1OC | 85%
46 | CCC(C(=O)NCc1ccco1)n1nc(C)c2c(C)n(-c3ccc(C)cc3)nc2c1=O (stereo not given) | 73%

Row | Compound | survival
47 | CCOC(=O)c1ccc(NC(=O)c2ccc3c(c2)CCN3S(=O)(=O)c2ccc(Cl)cc2)cc1 | 64%
48 | COC(=O)c1ccc(NC(=O)CC2C(=O)N(c3ccc(Cl)cc3)C(=O)N2Cc2ccco2)cc1 (stereo not given) | 37% (active)
49 | COc1ccc(CCNc2nc3c(c(=O)n(C)c(=O)n3C)n2Cc2ccccc2Cl)cc1OC | 75%
50 | Cc1ccc2c(c1)c(=O)c1ccccc1n2CCCC(=O)Nc1cc(Cl)ccc1C | 113%
51 | COc1ccc(S(=O)(=O)N2CCN(C(=O)c3cc(-c4ccc(Br)cc4)n[nH]3)CC2)cc1OC | 73%
52 | Clc1cccc(N2CCN(c3ncnc4c3nc3n4CCCC3)CC2)c1 | 114%
53 | Cc1ccc(-c2cc(C(F)(F)F)n3nc(-c4ccc(Cl)cc4)cc3n2)cc1 | 51%
54 | COc1ccccc1CC(NC(C)=O)C(=O)N1CCN(C(=O)c2cccs2)CC1 (stereo not given) | 97%
55 | CCCCN(C)CC(O)Cn1cc(/C=C/C(=O)c2ccc(C)cc2)c2ccccc21 (stereo not given) | 6% (active)
56 | CCCCOC(=O)/C(C#N)=C/c1ccc(-c2cccc(C(F)(F)F)c2)o1 | 46% (active)
57 | COc1cccc(-c2nc(CS(=O)(=O)CC(=O)Nc3cccc(C(C)=O)c3)c(C)o2)c1 | 71%
58 | Oc1ccccc1Nc1nc(-c2ccccc2)c2cc(Cl)ccc2n1 | 71%
59 | O=C(NCCCc1nc2ccccc2n1Cc1ccc(Cl)cc1)C1CCCCC1 | 64%
60 | c1ccc(-n2nc3ccc4nonc4c3n2)cc1 | 86%
61 | O=c1oc2cc(O)ccc2cc1-c1nc(-c2ccc(Cl)c(Cl)c2)cs1 | 101%
62 | Cc1cccc(C)c1-n1ncc(C(=O)N2CCN(c3ccccn3)CC2)c1C1CCN(C(=O)OC(C)(C)C)CC1 | 81%
63 | Cc1cccc(NC(=O)CSc2nc(=O)n(CCN3CCOCC3)c3c2CCC3)c1 | 86%
64 | Cc1ccc(C)c(Cn2c(=O)n(-c3ccc(F)cc3)c(=O)c3sc4ccccc4c32)c1 | 95%
65 | CC(C)NC(=O)c1ccc(-n2c(-c3ccccc3)cc3c2CCCCC3)cc1 | 108%
66 | CCN(CC)CCNC(=O)c1ccc(CSc2nc3ccncc3n2Cc2cccc(F)c2)cc1 | 92%
67 | COc1cc(NC(=O)c2c(C)nn(-c3ccc(F)cc3)c2-n2cccc2)cc(OC)c1 | 78%
68 | CCOc1ccccc1NC(=O)Cn1c(=O)n(C(C)C)c(=O)c2oc3ccccc3c21 | 109%
69 | O=C(NC1CC(=O)N(c2ccccc2)C1)c1ccc(Br)o1 (stereo not given) | 87%

Row | Compound | survival
70 | CCCc1nn2c(=O)cc(COC(=O)c3ccc(NC(=O)COc4ccccc4)cc3)nc2s1 | 92%
71 | COCCNC(=O)CSc1nc2cc3c(cc2c(=O)n1CCCCCC(=O)NCc1ccc(OC)cc1)OCO3 | 67%
72 | CC1(C)N([O-])C2=C(CCCC2)[N+]1=O | 83%
73 | CCNC(=O)c1c(NC(=O)Cc2coc3ccc(CC)cc23)sc2c1CCCC2 | 79%
74 | COc1cc(OC)c(NS(=O)(=O)c2c(C(=O)N3CCC(C)CC3)c(C)n(C)c2C)cc1Cl | 17% (active)
75 | CCC1CN(S(=O)(=O)c2cc(-c3cc(C)no3)ccc2C)c2cc(Cl)ccc2O1 (stereo not given) | 75%
76 | CCN1C(=O)/C(=C\C=C2/N(CC)c3ccc(C(=O)OC)cc3N2CC)SC1=S | 78%
77 | CC(=O)Nc1cccc(NC(=O)C(=O)NCCc2csc3nc(-c4ccccc4F)nn23)c1 | 64%
78 | COc1ccc(CNc2nc(-c3ccc(Cl)cc3)nn2C(=O)c2ccccc2)cc1 | 36% (active)
79 | COc1cccc(C(=O)NC(=S)NCc2ccco2)c1 | 93%
80 | COc1ccc(CCNC(=O)c2csc3c2CCCCC3)c(OC)c1 | 66%
81 | CCCn1c(=O)n(-c2ccccc2Cl)c(=O)c2sc3ccccc3c21 | 95%
82 | COc1cccc(NC(=O)c2cnc(SCC(=O)N3CCOCC3)n(C)c2=O)c1 | 120%
83 | C#CCn1c(C2CC(=O)N(c3ccc(OC)cc3)C2)nc2ccccc21 (stereo not given) | 78%
84 | COc1ccc(CCNc2ncnc3c2c(-c2ccccc2)cn3-c2ccc(Cl)cc2)cc1OC | 97%
85 | CCc1ccc(S(=O)(=O)Nc2cccc(-c3ccc(OC)nn3)c2)s1 | 76%
86 | O=C(c1cccc(C(F)(F)F)c1)C1CCN(C(=O)N2CCOCC2)CC1 | 103%
87 | CC1Oc2ccccc2N(CC(=O)NCc2ccccc2)C1=O (stereo not given) | 92%
88 | CC(CNC(=O)c1ccc(CSc2nc3ccncc3n2Cc2ccccc2)cc1)c1ccccc1 (stereo not given) | 78%
89 | Cc1ccc(S(=O)(=O)c2nc(-c3ccco3)oc2SCc2ccccc2Cl)cc1 | 61%
90 | CCOc1ccccc1Nc1nc2ccccc2nc1NS(=O)(=O)c1ccc(Cl)cc1 | 79%

— PubChem BioAssay AID463173 (ICCB-Longwood Screening Facility, Harvard Medical School, 2010)
